Data reported in PubChem BioAssay AID2685 (National Center for Advancing Translational Sciences (NCATS), 2010).
The campaign covered roughly 320,000 compounds. About 2,100 (0.66%) were called active. Roughly 53% stayed inconclusive and do not appear here. Calls follow the shape of the dose curve; as a rule, active = well fitted inhibition curve with a large enough effect in the signal ratio, with a control signal flat (not every such curve was filed as active); inconclusive = small, poorly fitted or top-dose-only effect, or effect the other way, or a change in a side signal; inactive = flat fitted curve, though single readings scatter; the % refers to the signal ratio. The entries come from a sample that favours actives as a whole.

Test: qHTS Assay for Lipid Storage Modulators in Drosophila S3 Cells;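 as to cell number change: cells counted by Cell Tracker Red CMTPX staining in the red channel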; as to lipid storage change, negative = inhibition: % is scaled to controls: 0 for no effect and ±100 for the full control effect
Details: BODIPY lipid droplet fluorescence, 18-24 h, cells fed with added oleic acid; cell number change: measured here: cell count max response; series mostly up to 46.1 µM; lipid storage change, negative = inhibition: at the top concentration
How it was run: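 Drosophila S3 cells loaded with oleic acid (400 uM, as added) and compounds at several concentrations; lipid droplets imaged by 488-nm laser-scanning cytometry, 500–530 nm intensity and object ratio to cell channel. Percent activity normalized to 20 uM Triacsin C.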
Potency is read from the fitted curve at half-maximal effect.

SMILES | lipid storage change, negative = inhibition | cell number change [%] | outcome | Potency
CC(C)Oc1cccc(C(=O)C2CCCN(C(=O)c3csnn3)C2)c1 (stereo not given) | -2.76% (inactive) | 3.1 |  | 
COc1cccc(C2/C(=C(/O)c3ccc4c(c3)OCO4)C(=O)C(=O)N2CCN2CCOCC2)c1 (stereo not given) |  | 25.8 | inactive | 
COc1ccc(C)cc1N(CC(N)=O)S(=O)(=O)c1ccc(C)cc1 |  | -13.9 | inactive | 
Cn1c(N)c(C(=O)COC(=O)CNS(=O)(=O)c2cccc(Cl)c2)c(=O)n(C)c1=O | -4.82% (inactive) | -1.55 |  | 
CSc1ccc(CCNC(=O)CN2C(=O)CCSc3ccccc32)cc1 | 4.79% (inactive) | 2.42 |  | 
O=[N+]([O-])c1cnc2ccccc2c1 | 2.15% (inactive) | 16.2 |  | 
C=CCC(NCc1ccco1)c1ccc(OC)cc1 (stereo not given) |  | -21.6 | inactive | 
Cc1ccsc1C(=O)Nc1ccc2c(c1)OCCO2 | 1.81% (inactive) |  |  | 
CCOc1ccccc1OCC(=O)NN1Cc2ccccc2C1=N |  |  | inactive | 
Cc1ccc(S(=O)(=O)N2CCOCC2)cc1NC(=O)COC(=O)c1cnc(Cl)c(Cl)c1 | 15.2% (inactive) | 24.4 |  | 
COc1ccc(CC(NC(C)=O)C(=O)NC2CCN(c3nnnn3-c3ccccc3)CC2)cc1OC (stereo not given) | 15.7% (inactive) | -4.36 |  | 
N#Cc1sc2nc(-c3cccs3)cc(-c3ccc(F)cc3)c2c1N | 22.1% (inactive) | -15.9 |  | 
Cc1cc(S(=O)(=O)NCc2ccccc2)ccc1OCC(=O)NCc1ccncc1 | 6.29% (inactive) | 13.5 |  | 
CCOc1ccc(NC(=O)CSc2nnc(CNC(=O)c3ccco3)o2)cc1 | 4.79% (inactive) | 12.8 |  | 
O=C(O)CCN1C(=O)S/C(=C\c2cccnc2)C1=O |  | 3.35 | inactive | 
Cc1ncoc1C(=O)NCc1ccccc1Cl | -6.9% (inactive) | -13.1 |  | 
CC1(C)CC2CC(C)(CN2C(=O)c2cc(-c3ccc(O)cc3)on2)C1 (stereo not given) |  | 16.1 |  | 0.92 µM (active)
Cn1c(CC(=O)Nc2cccc(Cl)c2Cl)nnc1SCC(=O)NC1=NCCS1 | 19% (inactive) | 10.7 |  | 
O=C(COc1ccc2c3c(c(=O)oc2c1)CCC3)N1CCN(c2ccccc2)CC1 | 74.1% (inactive) | 28.4 |  | 
O=C(COc1ccc(F)cc1)NCCCn1ccnc1 |  | -6.85 |  | 25.9 µM (active)
CCn1c(SCC(=O)NC2CC2)nnc1C(C)Oc1ccccc1 (stereo not given) | 5.84% (inactive) |  |  | 
COc1cccc(C(=O)COC(=O)C(C)N2C(=O)c3ccccc3C2=O)c1 (stereo not given) |  | 8.05 | inactive | 

SMILES | lipid storage change, negative = inhibition | cell number change [%] | outcome | Potency
O=c1ccc2c([nH]1)CCCCCCCCCC2 | 2.42% (inactive) | 10 |  | 
CCc1ccc(NC(=O)C/C(C)=N/NC(=O)OCc2ccc(OC)cc2)cc1 | 4.54% (inactive) | 1.96 |  | 
O=C(NC(=O)c1c(Cl)cccc1Cl)Nc1ccc(Oc2cccnc2)nc1 | 8.04% (inactive) | 1.56 |  | 
CC(=O)Nc1nc(-c2cccs2)cs1 | 11.7% (inactive) | -17 |  | 
O=C(NCc1ccccn1)Nc1cc(Cl)cc(Cl)c1 | -7.61% (inactive) | 7.72 |  | 
CC(=O)c1c2c3c(cccc3n(C)c1=O)C(=O)c1ccccc1-2 |  | -3.04 | inactive | 
CC(=C\C(=O)O)/C(=C/c1ccc(C)o1)C(=O)O | -2.85% (inactive) | -12.8 |  | 
CC1CCC2(CC1)NC(=O)N(CC(=O)NC(=O)Nc1ccc3c(c1)OCCO3)C2=O (stereo not given) | 2.79% (inactive) | 17.3 |  | 
COc1ccc(CC(=O)Nc2cccc(S(=O)(=O)N3CCCCCC3)c2)cc1OC |  | -6.09 |  | 20.6 µM (active)
O=S(=O)(Nc1ccc(F)cc1)c1ccc(NS(=O)(=O)c2cccs2)cc1 |  | 5.22 |  | 3.66 µM (active)
CC(Oc1cc2oc(=O)c3c(c2cc1Cl)CCC3)C(=O)NCCCN1CCCC1=O (stereo not given) |  | -19.6 |  | 1.64 µM (active)
CCc1cccc(NC(=O)CCCN2C(=O)C(c3ccccc3)Oc3cccnc32)c1 (stereo not given) |  | 12 |  | 20.6 µM (active)
CCCN1Cc2cccc(C(=O)NCCCOC(C)C)c2C1=O |  | 2.03 | inactive | 
O=c1oc2ccccc2c(N2CCCCC2)c1CN1CCCC1 | 6.55% (inactive) | 20.3 |  | 
Cc1sc2nc(COC(=O)c3ccc(N4CCCC4)c([N+](=O)[O-])c3)[nH]c(=O)c2c1C |  | 5.98 | inactive | 
Cn1nnnc1SCCNCc1ccccc1OCc1ccccc1 | -2.39% (inactive) | 16.4 |  | 
COc1ccc(N(CC(=O)NCc2ccccc2OC)S(=O)(=O)c2ccccc2)cc1 |  | 10.9 |  | 8.2 µM (active)
COc1ccc(CCN(Cc2ccc(C(C)C)cc2)S(=O)(=O)c2ccc(S(=O)(=O)N(C)C)cc2)cc1OC | 0.0067% (inactive) | -3.06 |  | 
COc1ccc(N(CC(=O)NCCSC2CCCCC2)S(=O)(=O)c2ccccc2)cc1OC |  | -12.6 | inactive | 
COc1ccc(C(O)(C(=O)NNc2ccc(C)cc2)c2cccs2)cc1 (stereo not given) |  | 10.5 |  | 32.6 µM (active)
CCCS(=O)(=O)N1CCCC(C(=O)Oc2ccc(Cl)cc2)C1 (stereo not given) | 4.15% (inactive) | 14 |  | 
COCCN(C(=O)C(=O)NC1CCCC1)C(C(=O)NC1CCCC1)c1ccccc1F (stereo not given) | -0.455% (inactive) | 6.8 |  | 
